The list is not random: actives were taken first. Their share in the collection is about 0.47%.
AID inh – Primary qHTS assay for inhibitors of Activation Induced Cytidine Deaminase (AID): AID signal; AID 1347428, 2020; Single-stranded DNA cytosine deaminase (Homo sapiens), Q9GZX7; Potency, µM (highest dose often 115 µM), hits mostly inhibitors; 0.32% of 91,000 active; AID deamination FRET fluorescence, UDG-coupled, 4 h; further: nearly all actives have a fitted effect of over 25% in size
Target sequence (Q9GZX7 whole entry, looked up): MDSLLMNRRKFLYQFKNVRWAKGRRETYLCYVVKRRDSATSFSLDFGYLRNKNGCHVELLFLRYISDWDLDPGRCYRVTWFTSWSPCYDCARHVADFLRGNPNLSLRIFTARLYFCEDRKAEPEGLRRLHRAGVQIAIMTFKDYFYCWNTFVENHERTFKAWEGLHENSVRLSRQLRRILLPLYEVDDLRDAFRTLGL
UDG counter – Primary qHTS assay for inhibitors of Activation Induced Cytidine Deaminase (AID): UDG Counterscreen signal; Uracil-DNA glycosylase; FRET deamination/UDG coupled assay, UDG read, 4 h; Potency, µM (highest dose often 115 µM), hits mostly inhibitors; 0.14% of 91,000 active; further: nearly all actives have a fitted effect of over 65% in size
Of the large screens only hits and unclear results are named; the others gave an inactive call; ! = not confirmed by another sample. The call rests on the fitted dose curve; in most records, active means well fitted curve in the direction sought with a large enough effect; inconclusive means small, poorly fitted or top-dose-only effect, or another doubt; inactive means no such curve, though single readings can be large; an effect the other way counts as inactive or inconclusive.

COC(=O)CC(N)c1ccc(C)cc1C (stereo not given)	none
COc1ccccc1OCCSc1nc(-c2ccc(C(C)(C)C)cc2)nc2cc(=O)[nH]n12	AID inh 79.4µM
COc1ccc(S(=O)(=O)Cc2ccc(C(=O)N3CCN(c4cc(C)ccc4C)CC3)o2)cc1	AID inh inconclusive, UDG counter 89.1µM
Fc1cccc(NC(=S)NCCCCc2ccccc2)c1	none
CCCN(C(=O)CCc1nc(-c2ccc(OC)cc2)no1)c1ccccc1F	AID inh 39.8µM
CC(NC(=O)c1ccco1)C(=O)Nc1nc(-c2cccc3ccccc23)cs1 (stereo not given)	none
CC1CCCCC1NC(=O)c1cc2c(Cl)nc3ccccc3c2s1 (stereo not given)	none
O=C(CCc1cccs1)N(Cc1cccnc1)C1CC1	none
Cc1cc(-n2c(C)nc3ccccc3c2=O)ccc1NC(=O)c1ccccc1[N+](=O)[O-]	none
O=C(C1CC1)N(Cc1ccc2c(c1)CN(S(=O)(=O)c1ccccc1F)CCO2)c1ccccc1	AID inh inconclusive
Cc1oc(-c2ccccc2Cl)nc1CS(=O)(=O)CC(=O)NC(C)c1ccccc1 (stereo not given)	AID inh inconclusive
CC(C)(C)c1ccc(CSc2nc3c(c(=O)[nH]2)CCCC3)cc1	UDG counter 79.4µM
COc1ccc(OC)c(/C=C(/C#N)C(=O)C(C)(C)C)c1	none
CC(C)(C)c1ccc(-c2nc(SCCCOc3ccccc3)n3[nH]c(=O)cc3n2)cc1	AID inh 79.4µM
CCc1ccc(Nc2nc3ccccc3nc2NS(=O)(=O)c2ccccc2)cc1	AID inh 28µM!
Nc1nc2c(s1)C(c1cccc(OCc3cccc(F)c3)c1)CC(=O)N2 (stereo not given)	AID inh inconclusive
COc1ccc2c(c1)Cc1sc(NC(=O)c3ccc(Cl)cc3)nc1-2	AID inh 32µM
CCCCCOc1ccccc1CN1C(=O)C(=O)c2cc(C)ccc21	AID inh 28µM
CCCn1nc(C(=O)NCCc2cccs2)c2ccccc2c1=O	none
COc1ccc(Br)cc1/C=C/C(=O)OC1CCCCC1=O (stereo not given)	none
CCOC(=O)c1ccc(Oc2c(C)oc3cc(OCC(=O)c4ccc(OC)cc4)ccc3c2=O)cc1	none
CC(C)N(CCNC(=O)C(c1ccccc1)c1ccccc1)C(C)C	none
COc1cc(OC)c(/C=C(/C#N)c2cccc(C(F)(F)F)c2)c(OC)c1	none
Cc1ccc(CN(Cc2ccco2)C(=O)COc2cccc(C)c2C)o1	AID inh 40µM
CCc1cccc(NC(c2nnc(-c3ccccc3)o2)c2ccc(F)cc2Cl)c1 (stereo not given)	AID inh inconclusive, UDG counter 79µM
Cc1nc2c(C(=O)NCc3ccccc3)c[nH]n2c(=O)c1Cc1ccccc1Cl	AID inh 89.1µM
O=C(O)Cc1cccc2cccnc12	none
O=C(CSc1nc2ccccc2c(=O)n1-c1ccc(F)cc1F)NC(=O)NC1CCCC1	none
Cc1nc2cccnc2n1C1CCN(S(=O)(=O)c2ccc(Cl)cc2)CC1	UDG counter inconclusive
CCN(CC)C(=O)CSc1nc(N2CCCC2)c2c(c1C#N)CCCC2	none
COC(=O)c1ccc(CNCc2ccco2)o1	none
CC(C)(C)C1CCc2c(sc(NC(=O)c3ccccc3F)c2C(=O)NCc2ccco2)C1 (stereo not given)	AID inh 11µM
COc1ccc(-c2noc(CSc3nnc(C)n3-c3ccc(F)cc3)n2)cc1	UDG counter 79µM
COc1ccccc1CNCCCO	none
COc1cc(C(C)=O)ccc1SCC(=O)O	none
O=C(COC(=O)c1ccc2ccccc2n1)NCCc1ccccc1	none
CC(=O)Oc1ccc(CC(=O)Nc2ccc(O)c(-c3nc4ccccc4o3)c2)cc1	none
Oc1ccc(N=Cc2ccc3ccccc3c2)cc1	AID inh 14.1µM, UDG counter inconclusive
COc1ccccc1C(=O)Nc1ccc(OCc2cc(=O)n3cccc(C)c3n2)cc1	none
O=C(Cn1cnc2nc3c(cc2c1=O)CCCC3)N1CCN(c2cccc(C(F)(F)F)c2)CC1	none
COc1cccc(-c2cc(C(F)(F)F)nc(NCc3ccc(F)cc3)n2)c1	AID inh inconclusive
CCn1cc(S(=O)(=O)c2ccc(OC)cc2)c(=O)c2cc(F)c(N3CCC(C)CC3)cc21	AID inh 18µM
COc1cc(OC)c(N(C)C(=O)c2cc3c(s2)-c2ccccc2OC3)cc1Cl	none
COc1ccc(/C=C2\Oc3cc(OS(=O)(=O)c4ccccc4)ccc3C2=O)cc1OC	none
O=C(Nc1cccc(S(=O)(=O)N2CCCC2)c1)c1ccccc1Oc1ccccc1	none
Cc1ccc(S(=O)(=O)C(CNC(=O)COc2ccccc2)c2cccs2)cc1 (stereo not given)	AID inh 44.7µM
CCN1CCN(CC(=O)N2CCNC(=O)C2CC(=O)Nc2ccc(F)cc2)CC1 (stereo not given)	none
Cc1ccc(NC(=O)CCN2CCN(CCO)CC2)cc1C	none
Cc1cccc(-n2cc(-c3ccccc3)c3c(N4CCC(C)CC4)ncnc32)c1	AID inh inconclusive
O=C(O)c1cc(Cl)cc(Cl)c1I	none
Cc1ccc(C)c2[nH]c(C(=O)O)cc12	none
COc1ccc(/C=C2\Oc3cc(OC(=O)C(C)(C)C)ccc3C2=O)c(OC)c1OC	none
CCn1cc(C(=O)NCCc2ccccc2)c(=O)c2cc(S(=O)(=O)N3CCc4ccccc4C3)ccc21	AID inh inconclusive
COCCSc1nnc(-c2ccc(Cl)cc2)n1-c1ccc(OC)cc1	none
Cc1cc(C)c(CC(=O)O)c(C)c1	none
O=C(O)c1cc(-n2c(/C=C\c3ccc(F)cc3)nc3ccccc3c2=O)ccc1Cl	AID inh inconclusive, UDG counter 89µM
Cc1cccc(OCC(=O)N(Cc2ccc(N(C)C)cc2)Cc2ccco2)c1C	AID inh inconclusive
Cc1nc(Cc2nn3c(-c4ccccc4)nnc3s2)cs1	none
Cc1ccc(C)c(N2CCN(CCCNC(=O)c3ccc4nc(N5CCC(C)CC5)sc4c3)CC2)c1	AID inh 31.6µM, UDG counter inconclusive
O=C(C1CC1)N(Cc1ccc2c(c1)CN(S(=O)(=O)c1ccc(F)c(F)c1)CCO2)c1ccccc1	AID inh inconclusive, UDG counter 89.1µM
c1ccc(-c2nnc3sc(Cn4cccn4)nn23)cc1	none
Cc1nc2nc(N(Cc3ccccc3)C(=O)c3ccco3)[nH]n2c(=O)c1Cc1ccccc1Cl	AID inh inconclusive
O=C(NCc1n[nH]c(=O)c2ccccc12)c1ccc(Cl)cc1	none
O=C1C(SCCO)=C(SCCO)C(=O)c2ccccc21	AID inh 11µM
Cc1c(C(=O)N2CCc3ccccc3C2)nnn1-c1ccc(Br)cc1	none
CCCCC1CCC(C(=O)N2CC(=O)Nc3ccc(F)cc3C2c2ccc(F)cc2)CC1 (stereo not given)	AID inh 35.5µM
COc1cc(C(=O)Nc2ccc(OCc3cc(=O)n4cccc(C)c4n3)cc2)cc(OC)c1OC	AID inh 22.4µM
Cc1ccc2oc(C(=O)N(C)CCOc3ccc(F)cc3)cc(=O)c2c1	none
COc1cccc(CNC(=O)C2CCCN(c3nc4ccccc4n4cccc34)C2)c1 (stereo not given)	none
Cc1cccc(N(CC(=O)N(C)Cc2ccccc2)S(=O)(=O)c2ccccc2)c1C	AID inh 35µM
COc1cc(C(=O)/C=C/c2ccc(SC)cc2)ccc1O	none
Cc1ccc(Cl)cc1N1CCN(C(=O)Cn2cnc3nc4c(cc3c2=O)CCCC4)CC1	AID inh 40µM, UDG counter inconclusive
CCC(C)c1ccc(NC(=O)COC(=O)CCC2CCCC2)cc1 (stereo not given)	none
COC(=O)c1ccccc1NC(=O)c1ccc(N2CCCN(Cc3ccccc3F)C2=O)cc1	none

Source: PubChem
